# Experimental data from PubChem BioAssay.
# Activity calls are given as the source filed them.
# Legend:
# [1] = tested on: PRMT1 (protein arginine N-methyltransferase 1); experiment: PRMT1 binders on small-molecule microarrays, primary screen, biochemical, small-molecule microarray, 635 nm fluorescence (AID 1088); conditions: small-molecule microarray binding, higher = more signal;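 further: binding of Prmt1 protein to compounds spotted on small-molecule microarray slides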
# [2] = yeast growth modulation, basal conditions, primary screen, YJM789 clinical isolate, OD600, 24 h (AID 1089);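 further: growth of clinical yeast isolate S. cerevisiae YJM 789 seeded 1000 cells per well; test concentration not given here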; conditions: S. cerevisiae YJM789 growth, higher = more signal, called active from +8 up or from −8 down
# [3] = fission yeast growth modulation, primary screen, strain 972, OD600, 24 h, no modulator (AID 1090);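 further: basal condition with compound alone and no growth modifier present; test concentration not given here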; conditions: S. pombe 972 growth, higher = more signal, called active from +8 up or from −8 down
# [4] = S. cerevisiae growth modulation with rapamycin, primary screen, strain BY4716, OD600, 96 h (AID 1091); conditions: higher = more signal, called active from +8 up or from −8 down; further: test concentration not given here
# [5] = target: Torsin-1A-interacting protein 2 (Homo sapiens) (UniProt Q8NFQ8); experiment: LULL1 binders on small-molecule microarray, primary screen, cell lysate, human LULL1 lysate, 635/667 nm fluorescence (AID 1092); conditions: hLULL1 lysate binding, 635 nm fluorescence, higher = more signal;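 further: probe is lysate of COS7 cells overexpressing human LULL1; score merges per-feature 667 nm fluorescence with signal-to-noise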
# Sequence of Torsin-1A-interacting protein 2 (Homo sapiens) (Q8NFQ8 whole entry, looked up): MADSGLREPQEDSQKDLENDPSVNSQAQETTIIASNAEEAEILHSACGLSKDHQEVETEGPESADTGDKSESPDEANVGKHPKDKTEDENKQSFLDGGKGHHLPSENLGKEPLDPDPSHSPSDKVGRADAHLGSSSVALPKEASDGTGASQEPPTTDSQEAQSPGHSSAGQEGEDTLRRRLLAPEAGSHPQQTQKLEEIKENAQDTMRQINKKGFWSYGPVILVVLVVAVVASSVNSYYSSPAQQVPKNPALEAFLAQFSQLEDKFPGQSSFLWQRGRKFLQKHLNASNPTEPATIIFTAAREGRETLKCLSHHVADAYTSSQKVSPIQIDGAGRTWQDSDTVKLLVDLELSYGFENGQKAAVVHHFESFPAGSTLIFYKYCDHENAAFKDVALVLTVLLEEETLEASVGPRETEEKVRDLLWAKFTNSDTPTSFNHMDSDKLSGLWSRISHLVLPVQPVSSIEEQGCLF
# [6] = E. coli growth modulation, two-sided OD650, primary screen, E. coli filamentation project, strain DRC41, 24 h (AID 1093); conditions: OD650, 24 h, higher = more signal, called active from +8 up or from −8 down;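 further: MC1000 strain lacking acrAB efflux and sulA so SOS filamentation is blocked; test concentration not given here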
# [7] = small-molecule microarray binders of probe aLefty2, primary screen, biochemical, biotinylated probe, 635/667 nm fluorescence (AID 1094); conditions: higher = more signal;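 further: score merges spot fluorescence near 667 nm with spot signal-to-noise ratio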
# [8] = tested on: Noggin (protein binding on small-molecule microarray); experiment: Noggin binders on small-molecule microarray, primary screen, biochemical, 635/667 nm fluorescence (AID 1095); conditions: 635 nm fluorescence, higher = more signal;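 further: score merges 667 nm feature fluorescence with signal to noise over triplicate slides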
# [9] = target: Neurogenic locus notch homolog protein 3 (Homo sapiens) (UniProt Q9UM47); experiment: NOTCH3 binders on small-molecule microarray, primary screen, biochemical, 635/667 nm fluorescence (AID 1096); conditions: NOTCH3 binding, 635 nm fluorescence, higher = more signal
# Sequence of Neurogenic locus notch homolog protein 3 (Homo sapiens) (Q9UM47 whole entry, looked up): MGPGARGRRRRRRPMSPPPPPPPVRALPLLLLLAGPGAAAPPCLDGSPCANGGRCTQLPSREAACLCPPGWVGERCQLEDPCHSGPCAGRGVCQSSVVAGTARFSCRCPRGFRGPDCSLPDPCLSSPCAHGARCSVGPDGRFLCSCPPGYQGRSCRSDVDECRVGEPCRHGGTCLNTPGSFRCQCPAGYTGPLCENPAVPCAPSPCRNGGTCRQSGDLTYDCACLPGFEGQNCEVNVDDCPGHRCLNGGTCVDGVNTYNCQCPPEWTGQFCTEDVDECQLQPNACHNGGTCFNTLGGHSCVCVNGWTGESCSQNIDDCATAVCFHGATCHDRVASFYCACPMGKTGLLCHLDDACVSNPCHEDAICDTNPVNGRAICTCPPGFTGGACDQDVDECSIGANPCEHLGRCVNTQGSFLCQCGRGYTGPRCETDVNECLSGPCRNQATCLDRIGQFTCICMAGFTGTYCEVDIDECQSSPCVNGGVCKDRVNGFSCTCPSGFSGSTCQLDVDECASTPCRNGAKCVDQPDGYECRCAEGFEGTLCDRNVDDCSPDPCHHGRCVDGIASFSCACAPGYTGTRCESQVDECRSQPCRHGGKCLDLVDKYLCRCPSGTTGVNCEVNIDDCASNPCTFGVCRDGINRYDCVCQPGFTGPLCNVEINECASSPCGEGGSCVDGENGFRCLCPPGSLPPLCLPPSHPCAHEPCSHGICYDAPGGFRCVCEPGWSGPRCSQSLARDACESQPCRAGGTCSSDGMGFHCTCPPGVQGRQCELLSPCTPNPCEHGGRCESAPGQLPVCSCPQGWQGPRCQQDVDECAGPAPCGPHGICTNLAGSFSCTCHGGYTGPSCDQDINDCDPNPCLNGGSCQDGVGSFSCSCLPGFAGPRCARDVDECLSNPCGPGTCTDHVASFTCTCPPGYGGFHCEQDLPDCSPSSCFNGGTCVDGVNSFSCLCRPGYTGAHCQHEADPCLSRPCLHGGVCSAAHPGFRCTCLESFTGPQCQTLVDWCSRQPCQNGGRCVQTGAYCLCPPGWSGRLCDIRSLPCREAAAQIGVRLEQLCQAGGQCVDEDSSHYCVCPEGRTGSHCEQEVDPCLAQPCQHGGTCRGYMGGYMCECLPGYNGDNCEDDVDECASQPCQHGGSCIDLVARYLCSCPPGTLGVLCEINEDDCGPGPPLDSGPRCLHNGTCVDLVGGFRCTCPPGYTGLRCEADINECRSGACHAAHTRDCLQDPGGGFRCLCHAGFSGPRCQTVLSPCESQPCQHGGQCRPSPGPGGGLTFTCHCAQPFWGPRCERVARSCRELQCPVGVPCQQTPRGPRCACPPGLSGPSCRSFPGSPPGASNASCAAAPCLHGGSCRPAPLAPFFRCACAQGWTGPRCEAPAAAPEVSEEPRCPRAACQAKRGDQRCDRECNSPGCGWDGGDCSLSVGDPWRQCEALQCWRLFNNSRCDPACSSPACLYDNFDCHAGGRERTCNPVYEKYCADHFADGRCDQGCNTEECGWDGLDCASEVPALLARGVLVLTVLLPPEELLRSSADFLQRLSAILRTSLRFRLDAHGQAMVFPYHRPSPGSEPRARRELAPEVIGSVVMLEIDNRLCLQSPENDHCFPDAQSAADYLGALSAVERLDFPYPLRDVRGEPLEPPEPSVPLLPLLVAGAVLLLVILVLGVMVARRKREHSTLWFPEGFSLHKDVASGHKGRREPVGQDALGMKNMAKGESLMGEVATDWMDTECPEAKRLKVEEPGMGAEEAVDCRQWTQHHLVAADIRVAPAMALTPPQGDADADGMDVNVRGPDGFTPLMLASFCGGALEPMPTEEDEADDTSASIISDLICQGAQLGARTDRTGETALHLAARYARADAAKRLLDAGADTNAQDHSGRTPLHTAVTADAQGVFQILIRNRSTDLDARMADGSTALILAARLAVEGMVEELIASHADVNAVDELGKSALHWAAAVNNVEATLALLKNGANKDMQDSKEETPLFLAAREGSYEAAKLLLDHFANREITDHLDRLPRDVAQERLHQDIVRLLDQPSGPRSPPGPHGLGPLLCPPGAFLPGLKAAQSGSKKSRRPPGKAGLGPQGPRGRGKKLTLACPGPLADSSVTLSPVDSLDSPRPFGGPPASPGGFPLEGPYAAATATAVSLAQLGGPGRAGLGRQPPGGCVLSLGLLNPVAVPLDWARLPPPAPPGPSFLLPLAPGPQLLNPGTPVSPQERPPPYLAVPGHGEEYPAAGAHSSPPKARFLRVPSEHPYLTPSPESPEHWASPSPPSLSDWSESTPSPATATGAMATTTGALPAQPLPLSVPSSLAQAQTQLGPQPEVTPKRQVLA
# [10] = small-molecule microarray binders of probe aEGFR, primary screen, biochemical, biotinylated probe, 635/667 nm fluorescence (AID 1097); conditions: higher = more signal;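 further: probe is a biotinylated anti-EGFR antibody binding compounds printed on slides; score combines fluorescence near 667 nm and signal to noise of each spot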
# [11] = tested on: Plasmodium falciparum Sir2 (PF13_0152, Sir2A); experiment: pfSir2 binders on small-molecule microarrays, primary screen, biochemical, small-molecule microarray, 635 nm fluorescence (AID 1098); conditions: small-molecule microarray binding, fluorescence 635 nm; higher = more signal;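 further: score merges spot fluorescence intensity with its signal-to-noise ratio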
# [12] = small-molecule microarray binders of probe aDKK1, primary screen, biochemical, biotinylated probe, 635/667 nm fluorescence (AID 1099); conditions: higher = more signal;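 further: score merges 667nm spot fluorescence with signal to noise across triplicate slides; reference of the scale not given here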
# [13] = small-molecule microarray binders of probe aCHRDL2, primary screen, biochemical, biotinylated probe, 635/667 nm fluorescence (AID 1100); conditions: higher = more signal
# [14] = splicing luciferase reporter signal modulators, primary screen, spliceosome inhibition project, cell-based, HEK293, splice +/- reporter (AID 1101); conditions: luminescence, 24 h, higher = more signal, called active from +8 up or from −8 down;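 further: HEK293 cells carrying a splicing-competent luciferase reporter gene; test concentration not given here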
# [15] = target: Fibroblast growth factor 10 (Homo sapiens) (UniProt O15520); experiment: FGF10 binders on small-molecule microarrays, primary screen, biochemical, small-molecule microarray, 635 nm fluorescence (AID 1102); conditions: FGF10 binding, fluorescence 635 nm, higher = more signal
# Sequence of Fibroblast growth factor 10 (Homo sapiens) (O15520 whole entry, looked up): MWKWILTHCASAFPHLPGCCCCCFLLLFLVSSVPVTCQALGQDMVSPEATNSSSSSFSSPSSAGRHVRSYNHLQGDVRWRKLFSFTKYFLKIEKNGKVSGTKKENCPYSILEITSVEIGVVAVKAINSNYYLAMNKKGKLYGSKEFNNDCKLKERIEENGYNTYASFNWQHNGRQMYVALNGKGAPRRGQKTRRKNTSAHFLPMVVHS
# [16] = tested on: glycogen synthase kinase-3 (GSK3A per assay name; protocol says GSK3B); experiment: GSK3 binders on small-molecule microarrays, primary screen, biochemical, small-molecule microarray, 635 nm fluorescence, GSK3A (AID 1103); conditions: small-molecule microarray binding, fluorescence 635 nm; higher = more signal; further: the record names both GSK3A and GSK3B
# [17] = target: Epidermal growth factor receptor (Homo sapiens) (UniProt P00533); experiment: EGFR binders on small-molecule microarrays, primary screen, biochemical, small-molecule microarray, 635 nm fluorescence (AID 1104); conditions: EGFR binding, higher = more signal;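 further: score merges 667 nm emission intensity with spot signal to noise over triplicate slides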
# Sequence of Epidermal growth factor receptor (Homo sapiens) (P00533 whole entry, looked up): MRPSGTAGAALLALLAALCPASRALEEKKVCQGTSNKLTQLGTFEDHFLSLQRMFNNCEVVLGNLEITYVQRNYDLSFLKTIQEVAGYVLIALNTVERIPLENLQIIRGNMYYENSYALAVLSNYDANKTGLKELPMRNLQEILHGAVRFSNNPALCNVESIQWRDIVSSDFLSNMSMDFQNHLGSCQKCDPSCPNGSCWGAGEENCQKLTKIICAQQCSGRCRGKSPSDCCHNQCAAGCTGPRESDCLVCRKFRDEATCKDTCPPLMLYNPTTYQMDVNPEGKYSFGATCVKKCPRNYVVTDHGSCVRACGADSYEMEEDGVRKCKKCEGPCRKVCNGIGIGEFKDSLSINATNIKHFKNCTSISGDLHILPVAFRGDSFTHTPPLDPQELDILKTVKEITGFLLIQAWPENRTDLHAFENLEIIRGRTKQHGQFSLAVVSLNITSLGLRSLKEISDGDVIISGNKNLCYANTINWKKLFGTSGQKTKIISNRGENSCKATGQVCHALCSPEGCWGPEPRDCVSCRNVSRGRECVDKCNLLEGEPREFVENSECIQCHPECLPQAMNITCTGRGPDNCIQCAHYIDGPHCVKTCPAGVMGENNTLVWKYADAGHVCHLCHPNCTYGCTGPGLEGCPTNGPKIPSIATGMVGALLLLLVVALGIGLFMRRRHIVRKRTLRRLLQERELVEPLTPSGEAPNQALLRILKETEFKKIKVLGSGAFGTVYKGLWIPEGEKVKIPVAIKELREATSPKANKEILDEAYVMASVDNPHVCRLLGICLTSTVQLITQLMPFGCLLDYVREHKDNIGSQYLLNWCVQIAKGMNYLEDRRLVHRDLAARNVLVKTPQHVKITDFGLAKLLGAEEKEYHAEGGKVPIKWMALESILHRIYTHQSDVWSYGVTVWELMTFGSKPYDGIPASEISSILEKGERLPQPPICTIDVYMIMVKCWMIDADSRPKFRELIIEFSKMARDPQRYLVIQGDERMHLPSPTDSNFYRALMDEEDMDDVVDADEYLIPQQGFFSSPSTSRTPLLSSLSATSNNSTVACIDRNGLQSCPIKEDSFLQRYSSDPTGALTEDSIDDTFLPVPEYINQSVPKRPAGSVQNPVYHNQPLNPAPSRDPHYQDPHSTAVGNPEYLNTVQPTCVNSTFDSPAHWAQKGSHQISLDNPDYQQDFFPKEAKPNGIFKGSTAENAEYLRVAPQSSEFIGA
# [18] = target: Follistatin-related protein 3 (Homo sapiens) (UniProt O95633); experiment: FSTL3 binders on small-molecule microarrays, primary screen, biochemical, small-molecule microarray, 635 nm fluorescence (AID 1105); conditions: FSTL3 binding, higher = more signal;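 further: score merges emission near 667 nm and signal to noise per printed spot across three slides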
# Sequence of Follistatin-related protein 3 (Homo sapiens) (O95633 whole entry, looked up): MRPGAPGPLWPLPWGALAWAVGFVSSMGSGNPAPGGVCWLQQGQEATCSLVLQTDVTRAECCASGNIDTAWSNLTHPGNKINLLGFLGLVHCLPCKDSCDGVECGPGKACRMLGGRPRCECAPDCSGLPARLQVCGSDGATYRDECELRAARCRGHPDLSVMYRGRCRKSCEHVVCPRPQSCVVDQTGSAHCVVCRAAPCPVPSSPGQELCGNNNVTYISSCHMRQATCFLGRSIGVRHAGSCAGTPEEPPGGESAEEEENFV
# [19] = target: Dickkopf-related protein 1 (Homo sapiens) (UniProt O94907); experiment: DKK1 binders on small-molecule microarrays, primary screen, biochemical, small-molecule microarray, 635 nm fluorescence scan (AID 1106); conditions: DKK1 binding, higher = more signal;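 further: score merges emission near 667 nm with signal to noise over three replicate slides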
# Sequence of Dickkopf-related protein 1 (Homo sapiens) (O94907 whole entry, looked up): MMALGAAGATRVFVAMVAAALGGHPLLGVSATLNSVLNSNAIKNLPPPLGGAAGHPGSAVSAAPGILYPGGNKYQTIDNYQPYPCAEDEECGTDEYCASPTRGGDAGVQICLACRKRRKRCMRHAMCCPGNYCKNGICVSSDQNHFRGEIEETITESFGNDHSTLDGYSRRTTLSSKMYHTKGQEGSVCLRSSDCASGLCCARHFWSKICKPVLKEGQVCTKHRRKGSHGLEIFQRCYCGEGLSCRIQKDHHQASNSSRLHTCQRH
# [20] = tested on: Inhibin beta A chain (activin A); experiment: INHBA (activin A) binders on microarrays, primary screen, biochemical, small-molecule microarray, 635 nm fluorescence scan (AID 1107); conditions: small-molecule microarray binding, higher = more signal;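 further: mouse activin A protein probed at 4.33 µg/mL on printed slides; score merges bound-protein fluorescence near 667 nm with spot signal-to-noise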
SMILES,composite z-score [1],z-score [2],z-score [3],z-score [4],composite z-score [5],z-score [6],composite z-score [7],composite z-score [8],composite z-score [9],composite z-score [10],composite z-score [11],composite z-score [12],composite z-score [13],z-score [14],composite z-score [15],composite z-score [16],composite z-score [17],composite z-score [18],composite z-score [19],composite z-score [20]
CCOc1ccc(N2C(=O)/C(=C/C=C/c3ccccc3OC)S(=O)(=O)C2c2cccc([N+](=O)[O-])c2)cc1 (stereo not given),-0.167,-3.8 (inactive),-3.13 (inactive),0.648 (inactive),0.236,0.841 (inactive),-0.0342,0.39,0.638,-0.103,-0.379,0.0757,0.42,1.04 (inactive),0.226,0.342,0.549,0.393,0.218,0.61
C[N+](C)(C)CCCCCCNC(=O)[C@@H]1C[C@@H]2C(=O)N3CCC[C@H]3C(=O)N2[C@@H]1c1cccc(OCCO)c1,1.44,-1.6 (inactive),-0.0376 (inactive),-1.06 (inactive),3.14,0.784 (inactive),-0.0898,1.88,0.245,-0.0967,1.26,-0.303,0.824,-0.739 (inactive),-0.0327,0.586,0.36,0.476,0.808,1.03
CCN1C(=O)[C@H]2[C@H]3[C@H](O)[C@H](O)CC(=NO[C@@H]4O[C@H](CO)[C@@H](O)[C@H](O)[C@H]4O)[C@@H]3CC[C@H]2C1=O,-0.685,-0.58 (inactive),-0.599 (inactive),-0.849 (inactive),-1.12,0.103 (inactive),-0.132,-0.103,-0.389,-0.19,0.562,-0.291,-0.233,-0.448 (inactive),-0.584,-1.42,-0.831,-0.534,-0.0655,0.613
CCOC(=O)[C@H](Cc1ccccc1)NC(=O)CCC1CC(OC(=O)NCc2ccc3c(c2)OCO3)CC2(CCCC(COC(=O)NCC(c3ccccc3)c3ccccc3)O2)O1 (stereo not given in full),1.16,0.668 (inactive),0.9 (inactive),0.687 (inactive),2.34,0.454 (inactive),-0.0485,0.955,1.06,-0.157,1.06,-0.0362,-0.481,-1.45 (inactive),0.525,1.23,0.251,0.929,0.377,-0.0374
C[C@@H](c1ccccc1)N1C(=O)[C@H]2[C@H]3[C@H](O)[C@H](O)CC(=NNC(=O)OCc4ccccc4)[C@H]3CC[C@H]2C1=O,-0.26,0.547 (inactive),0.408 (inactive),0.698 (inactive),0.71,0.687 (inactive),0.2,0.124,-0.246,0.229,-0.0979,0.24,0.794,0.373 (inactive),0.0359,-0.354,0.191,-0.461,-0.415,0.0683
CC(=O)OC[C@H]1O[C@H](CC=NOC[C@@H](C)[C@H](OCc2ccccc2)C(C)C)C=C[C@@H]1OC(C)=O,0.7,-0.523 (inactive),-0.0269 (inactive),-1 (inactive),-0.299,-0.186 (inactive),-0.0345,0.259,-0.14,-0.0873,-0.15,-0.262,-0.478,0.955 (inactive),-0.17,0.1,0.0284,0.523,0.169,-0.0543
O=C1C[C@@H](O)[C@@H](O)[C@@H]2[C@@H]3C(=O)N(C4CCCCC4)C(=O)[C@@H]3CC[C@H]12,0.387,-0.16 (inactive),-0.268 (inactive),0.0415 (inactive),0.294,0.666 (inactive),-0.185,0.467,0.786,-0.127,0.523,-0.376,-0.711,0.804 (inactive),0.438,0.919,0.634,0.553,0.718,-0.294
COc1ccc(O[C@H]2C=C[C@@H](c3ccccc3)O[C@@H]2CON=C[C@@H](C)[C@H](OCc2ccccc2)C(C)C)cc1,-0.28,0.706 (inactive),-0.564 (inactive),0.314 (inactive),-1.14,-0.349 (inactive),-0.235,-0.347,-1.27,-0.241,-0.369,-0.406,-0.17,0.275 (inactive),-1.11,-1.04,-0.805,-0.761,-0.733,0.272
COc1ccc(O[C@H]2C=C[C@@H](c3ccccc3)O[C@@H]2COC(=O)CCC(C)=NOCC[C@@H]2C=C[C@H](OC(C)=O)[C@@H](COC(C)=O)O2)cc1,0.135,-0.209 (inactive),0.951 (inactive),1.62 (inactive),1.69,-0.211 (inactive),0.113,0.476,0.319,-0.039,0.868,-0.0184,-0.483,-0.484 (inactive),-0.249,-0.362,0.275,0.415,0.371,1.22
Cc1cc2c(nc1C)CCCN2CC(C)ON=C1[C@H]2CCn3c(=O)n(-c4ccccc4)c(=O)n3[C@H]2[C@H](O)[C@@H]2O[C@H]12 (stereo not given in full),1.51,-0.706 (inactive),-0.829 (inactive),-0.115 (inactive),1.42,-0.414 (inactive),-0.138,0.725,1.01,-0.0141,0.508,-0.013,-0.499,-0.736 (inactive),0.618,1.1,0.822,0.828,0.686,0.693
